Not all results are given here.
RVFV N-RNA inh: blocks Rift Valley Fever Virus nucleoprotein binding to RNA; RVFV N-RNA binding, fluorescence polarization; active compounds read low; % bound, % (no concentration beside the values); 20,000 tested, 0.1% active; in the data active means % bound below about 75%
Target sequence (P21700 whole entry, looked up): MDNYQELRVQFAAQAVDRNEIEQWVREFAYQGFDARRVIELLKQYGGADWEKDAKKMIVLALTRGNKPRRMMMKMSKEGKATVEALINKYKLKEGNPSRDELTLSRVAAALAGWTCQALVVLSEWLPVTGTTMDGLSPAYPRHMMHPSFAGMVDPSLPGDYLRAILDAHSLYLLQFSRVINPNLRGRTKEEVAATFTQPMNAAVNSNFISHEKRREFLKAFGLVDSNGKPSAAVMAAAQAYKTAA
An asterisk follows results filed as active.

SMILES	RVFV N-RNA inh
O=c1c2ccccc2ncn1CCOc1cccc(C(F)(F)F)c1	99
O=c1c2sc3nc(N4CCOCC4)c4c(c3c2ncn1-c1ccccn1)CCCC4	102
CCOP(=S)(NC(C)C)OCC	80
COc1cc(NC(C)CCCN)c2ncccc2c1 (centres undefined)	95
CSc1nc(N)nn1CCC#N	94
O=C1C2N=NN(Cc3ccccc3)C2C(=O)N1c1ccccc1 (centres undefined)	96
COc1ccc(CCN2C(=O)NC(=O)C(CCc3ccncc3)(CCc3ccncc3)C2=O)cc1OC	103
CC(C)COc1ccc(Br)cc1C(=O)O	92

Screening data: PubChem, ICCB-Longwood Screening Facility, Harvard Medical School
